Data as given in PubChem BioAssay AID2108 (National Center for Advancing Translational Sciences (NCATS), 2009).
Results filed as inconclusive are left out. The source made the active and inactive calls. The call rests on the fitted dose curve; in most records, active means well fitted curve in the direction sought with a large enough effect; inconclusive means small, poorly fitted or top-dose-only effect, or effect the other way, or another doubt; inactive means no such curve, though single readings can be large or run the other way.

Target: Alpha-galactosidase A (Homo sapiens) (UniProt P06280)
Sequence (P06280 32-429 limits assumed): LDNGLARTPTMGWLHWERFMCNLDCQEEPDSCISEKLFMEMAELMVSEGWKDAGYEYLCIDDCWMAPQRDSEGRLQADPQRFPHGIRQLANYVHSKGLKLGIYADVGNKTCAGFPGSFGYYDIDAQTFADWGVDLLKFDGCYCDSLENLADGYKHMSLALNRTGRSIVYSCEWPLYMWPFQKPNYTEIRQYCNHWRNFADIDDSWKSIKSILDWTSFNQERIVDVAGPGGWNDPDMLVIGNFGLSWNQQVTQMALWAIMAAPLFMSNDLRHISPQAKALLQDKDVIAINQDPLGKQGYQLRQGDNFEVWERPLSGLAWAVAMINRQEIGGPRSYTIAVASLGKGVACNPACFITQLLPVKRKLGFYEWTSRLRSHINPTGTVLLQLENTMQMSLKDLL
Assay: Confirmation of Inhibitors of Human alpha-Galactosidase Using Spleen Homogenate
Settings: alpha-galactosidase enzyme activity; series mostly up to 56.2 µM
Procedure, shortened: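 AC50 values come from Hill-equation fits of normalised 4-methylumbelliferone fluorescence (365/440 nm, read after NaOH/glycine stop). Enzyme source: spleen homogenate; substrate 1 mM final; pH 5.0 citrate buffer; 40 min at 37C; compound titration 0.5 nM–58 uM.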

outcome, inactive:
CNc1ncnc2c1ncn2[C@H]1C[C@H](OP(=O)(O)O)[C@@H](COP(=O)(O)O)O1
Fc1ccc(CNc2ccc(N3CCN(Cc4ccccc4)CC3)cc2)cc1
O=S(=O)(c1ccc2c(c1)C(=NNc1ccccc1)c1cc(S(=O)(=O)N3CCOCC3)ccc1-2)N1CCOCC1
C[C@@H](NC(=O)c1nc[nH]c1C(=O)N[C@@H](Cc1ccccc1)C(=O)OC(C)(C)C)c1ccccc1
O=S(=O)(c1ccc2ccccc2c1)N1CCOCC1
Cc1cc(/C=N/Nc2ccc([N+](=O)[O-])cn2)c(C)n1-c1ccc(C(=O)O)cc1
COc1ccc(/C=C/c2nnc(NC(=O)COc3ccc(Cl)cc3)s2)cc1
O=C(Cn1c(=O)[nH]n(-c2ccccc2)c1=O)N1CCCc2ccccc21
c1ccc(-n2c(-c3cccs3)nc3nc4ccccc4nc32)cc1
CCN(CC)c1ccc(-c2nc3cnccn3c2NC2CCCC2)cc1
O=c1oc2ccc3ccccc3c2cc1-c1nc2c(s1)CCc1ccccc1-2
CCC1c2ccc(C)n2CCN1C(=O)Nc1ccccc1C(=O)OC (stereo unspecified)
O=C(/C=C/c1ccc(O)c(O)c1)c1ccc(O[C@@H]2O[C@H](CO)[C@@H](O)[C@H](O)[C@H]2O)c(O)c1O
COc1cc(C2c3cc4c(cc3C(OC3OC5COC(C)O[C@@H]5C(O)C3O)C3COC(=O)C23)OCO4)cc(OC)c1O (stereo partly specified)
Clc1ccc(-c2ccnc(Oc3cc(Cl)ccc3Cl)n2)cc1
COc1cc2cc(CN(Cc3nnnn3Cc3ccccc3)CC3CCCO3)c(=O)[nH]c2cc1OC (stereo unspecified)
N#Cc1cccc(S(=O)(=O)N2CCOCC2)c1
O=C(COC(=O)c1ccccc1Br)NCCc1ccc(F)cc1
CC(C)Cn1c(SCC(=O)N2CCCCC2)nc2ccccc2c1=O
Nc1cnc(Nc2ccc(Br)cc2)nc1N
COc1ccccc1NC(=O)c1ccc(Br)o1
O=S(=O)(c1ccc(Br)cc1)N1CCOCC1
O=S(=O)(c1ccc(O)cc1)N1CCOCC1
Cc1ccc2c(c1)c1ncnc(N3CCC4(CC3)OCCO4)c1n2C
Cc1ccc2nc(-c3ccccc3N)[nH]c2c1
O=S(=O)(c1ccc2nc(-c3ccco3)c(-c3ccco3)nc2c1)N1CCOCC1
COC(=O)c1c(NC(=O)Cn2nc(C(F)F)cc2C(F)F)sc(C)c1C
CCOc1c(Cl)cc(CNc2ccc3[nH]c(=O)[nH]c3c2)cc1OC
O=C(Nc1nc2c(s1)CN(Cc1ccccc1)CC2)C1CCCC1
Cc1ccc(/C=N\Nc2nc3ccc(Cl)cc3[nH]2)o1
Cc1ccc(CNc2ccc(N3CCOCC3)cc2)cc1
O=c1oc2ccc(Cl)cc2cc1-c1nc2c(s1)CCCC2
NN=C1c2cc(S(=O)(=O)NCCO)ccc2-c2ccc(S(=O)(=O)NCCO)cc21
COc1ccc(/C=C/c2nnc(NC(=O)CSc3ccc(C)cc3)s2)cc1
COC(=O)CSc1cc([N+](=O)[O-])ccc1NC(=O)OC
COc1cccc(S(=O)(=O)N2CCOCC2)c1
